Tests used:
Test in all cases: DAPPL (digital affinity profiling via proximity ligation, sequencing); 10 mM Tris-HCl pH 7.5, 50 mM NaCl, 1 mM DTT, 4% glycerol, room temperature, 30 min; GST-TFs on glutathione beads, 16-mer random dsDNA library, 0.1% formaldehyde crosslink after washing; high values mean tight binding
FEV = molecular target: T1, FEV (Homo sapiens, UniProt Q99581 1-238); details: protein: recombinant; tags: N-terminal GST; dsDNA, one strand shown
T1 sequence: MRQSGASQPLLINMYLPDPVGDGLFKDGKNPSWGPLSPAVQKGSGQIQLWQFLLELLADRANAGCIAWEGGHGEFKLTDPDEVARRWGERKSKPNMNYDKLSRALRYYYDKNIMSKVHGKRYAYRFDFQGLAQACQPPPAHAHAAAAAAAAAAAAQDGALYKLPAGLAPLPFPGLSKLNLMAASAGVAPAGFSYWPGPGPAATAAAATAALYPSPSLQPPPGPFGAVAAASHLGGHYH
Method in brief: (§1)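 Human transcription factors were made in yeast as GST fusions, captured on glutathione beads and barcoded with DNA. With a tag-only sample included, the pool was incubated with 200 nmole of a random double-stranded 16-mer DNA library in Tris/NaCl/DTT/glycerol buffer at room temperature for 30 min, then crosslinked with 0.1% formaldehyde after washing, ligated by proximity, amplified and sequenced. For binding signal, each hexamer's read frequency for a factor is divided by its frequency for the tag-only sample.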

ETV5 = ETV5 (Homo sapiens, UniProt P41161 1-510); details: protein: recombinant; tags: N-terminal GST; dsDNA, one strand shown
Chain of ETV5 (P41161 whole entry): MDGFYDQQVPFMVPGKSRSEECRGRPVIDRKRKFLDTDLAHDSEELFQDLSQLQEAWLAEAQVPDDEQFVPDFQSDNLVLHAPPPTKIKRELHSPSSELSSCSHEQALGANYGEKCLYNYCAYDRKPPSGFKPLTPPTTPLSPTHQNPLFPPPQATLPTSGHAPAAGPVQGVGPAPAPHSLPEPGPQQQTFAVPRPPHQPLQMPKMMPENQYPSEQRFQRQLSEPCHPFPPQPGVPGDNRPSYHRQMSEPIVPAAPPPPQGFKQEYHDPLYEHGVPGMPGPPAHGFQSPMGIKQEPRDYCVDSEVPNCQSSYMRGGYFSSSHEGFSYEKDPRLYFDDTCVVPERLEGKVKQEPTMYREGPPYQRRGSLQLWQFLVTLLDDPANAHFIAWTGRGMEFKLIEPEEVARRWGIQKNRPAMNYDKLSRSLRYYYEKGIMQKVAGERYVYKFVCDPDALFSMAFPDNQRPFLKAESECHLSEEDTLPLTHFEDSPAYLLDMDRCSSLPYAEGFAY
Method in brief: as §1

HSF1 = HSF1 (Homo sapiens, UniProt Q00613 1-529); details: protein: recombinant; tags: N-terminal GST; chain copies: 3; dsDNA, one strand shown
Chain of HSF1 (Q00613 whole entry): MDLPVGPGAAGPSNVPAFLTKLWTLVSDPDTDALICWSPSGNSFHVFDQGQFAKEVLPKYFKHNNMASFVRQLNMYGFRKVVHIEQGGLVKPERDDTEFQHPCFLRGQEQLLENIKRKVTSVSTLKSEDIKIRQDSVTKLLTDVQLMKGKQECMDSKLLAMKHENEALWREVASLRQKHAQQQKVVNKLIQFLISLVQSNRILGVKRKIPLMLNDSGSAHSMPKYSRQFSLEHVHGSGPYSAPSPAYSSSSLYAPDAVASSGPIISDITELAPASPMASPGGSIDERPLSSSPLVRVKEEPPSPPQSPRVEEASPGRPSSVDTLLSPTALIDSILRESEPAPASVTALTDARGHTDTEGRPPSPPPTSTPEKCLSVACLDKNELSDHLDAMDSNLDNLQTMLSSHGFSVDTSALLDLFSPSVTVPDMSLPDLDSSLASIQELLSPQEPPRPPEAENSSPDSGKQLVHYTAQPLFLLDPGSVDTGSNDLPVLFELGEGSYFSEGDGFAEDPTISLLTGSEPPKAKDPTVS
Method in brief: as §1

SPIC = molecular target: T2, SPIC (Homo sapiens, UniProt Q8N5J4 1-248); details: protein: recombinant; tags: N-terminal GST; dsDNA, one strand shown
T2 sequence: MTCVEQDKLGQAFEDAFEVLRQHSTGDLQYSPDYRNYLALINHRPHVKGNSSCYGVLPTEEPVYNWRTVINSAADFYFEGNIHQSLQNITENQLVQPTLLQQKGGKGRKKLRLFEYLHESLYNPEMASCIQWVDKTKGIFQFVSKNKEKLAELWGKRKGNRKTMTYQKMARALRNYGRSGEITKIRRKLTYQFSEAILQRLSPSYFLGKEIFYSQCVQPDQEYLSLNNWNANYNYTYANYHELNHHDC
Method in brief: as §1

ELF4 = ELF4 (Homo sapiens, UniProt Q99607 1-663); details: protein: recombinant; tags: N-terminal GST; dsDNA, one strand shown
Chain of ELF4 (Q99607 whole entry): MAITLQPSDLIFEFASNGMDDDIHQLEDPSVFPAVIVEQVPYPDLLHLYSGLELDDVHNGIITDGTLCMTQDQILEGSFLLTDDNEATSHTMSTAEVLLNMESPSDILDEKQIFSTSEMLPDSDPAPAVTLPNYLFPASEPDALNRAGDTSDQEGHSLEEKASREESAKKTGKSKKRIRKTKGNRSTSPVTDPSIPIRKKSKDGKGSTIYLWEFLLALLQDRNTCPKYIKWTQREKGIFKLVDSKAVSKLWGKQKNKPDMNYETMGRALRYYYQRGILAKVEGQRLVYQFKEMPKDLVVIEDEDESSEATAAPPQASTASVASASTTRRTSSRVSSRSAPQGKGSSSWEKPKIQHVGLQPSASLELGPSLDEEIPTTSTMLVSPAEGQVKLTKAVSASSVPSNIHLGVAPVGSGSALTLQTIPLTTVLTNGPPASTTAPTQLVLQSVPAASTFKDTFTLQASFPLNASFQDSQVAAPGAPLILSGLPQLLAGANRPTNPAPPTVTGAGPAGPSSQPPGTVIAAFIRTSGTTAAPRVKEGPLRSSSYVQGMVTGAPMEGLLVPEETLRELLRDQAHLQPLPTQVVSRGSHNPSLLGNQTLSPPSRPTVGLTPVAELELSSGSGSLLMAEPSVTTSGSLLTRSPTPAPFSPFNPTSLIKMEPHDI
Method in brief: as §1

ELK4 = molecular target: T3, ELK4 (Homo sapiens, UniProt P28324-2 1-405); details: protein: recombinant; tags: N-terminal GST; dsDNA, one strand shown
T3 sequence: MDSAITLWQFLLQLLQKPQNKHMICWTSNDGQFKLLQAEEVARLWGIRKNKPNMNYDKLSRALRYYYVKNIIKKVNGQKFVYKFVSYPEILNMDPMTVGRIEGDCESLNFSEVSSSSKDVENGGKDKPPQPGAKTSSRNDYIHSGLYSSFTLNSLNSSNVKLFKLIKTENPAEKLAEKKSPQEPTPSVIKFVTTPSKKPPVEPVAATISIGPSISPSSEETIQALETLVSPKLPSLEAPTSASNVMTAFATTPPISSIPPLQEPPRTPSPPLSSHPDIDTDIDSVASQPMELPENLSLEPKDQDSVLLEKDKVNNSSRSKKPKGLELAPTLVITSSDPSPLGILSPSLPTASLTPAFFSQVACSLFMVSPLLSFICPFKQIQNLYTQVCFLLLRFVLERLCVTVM
Method in brief: as §1

ETV2 = molecular target: T4, ETV2 (Homo sapiens, UniProt O00321 1-342); details: protein: recombinant; tags: N-terminal GST; dsDNA, one strand shown
T4 sequence: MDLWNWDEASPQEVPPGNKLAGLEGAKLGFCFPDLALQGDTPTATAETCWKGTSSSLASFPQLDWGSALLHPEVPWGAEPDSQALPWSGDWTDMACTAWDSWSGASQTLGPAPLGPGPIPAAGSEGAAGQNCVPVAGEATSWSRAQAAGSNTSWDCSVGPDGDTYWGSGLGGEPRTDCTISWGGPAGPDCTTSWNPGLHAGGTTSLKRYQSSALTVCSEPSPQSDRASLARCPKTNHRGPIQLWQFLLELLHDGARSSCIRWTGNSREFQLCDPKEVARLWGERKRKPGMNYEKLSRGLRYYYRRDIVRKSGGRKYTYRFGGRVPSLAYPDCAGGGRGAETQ
Method in brief: as §1

ELF3 = molecular target: T5, ELF3 (Homo sapiens, UniProt P78545 1-371); details: protein: recombinant; tags: N-terminal GST; dsDNA, one strand shown
T5 sequence: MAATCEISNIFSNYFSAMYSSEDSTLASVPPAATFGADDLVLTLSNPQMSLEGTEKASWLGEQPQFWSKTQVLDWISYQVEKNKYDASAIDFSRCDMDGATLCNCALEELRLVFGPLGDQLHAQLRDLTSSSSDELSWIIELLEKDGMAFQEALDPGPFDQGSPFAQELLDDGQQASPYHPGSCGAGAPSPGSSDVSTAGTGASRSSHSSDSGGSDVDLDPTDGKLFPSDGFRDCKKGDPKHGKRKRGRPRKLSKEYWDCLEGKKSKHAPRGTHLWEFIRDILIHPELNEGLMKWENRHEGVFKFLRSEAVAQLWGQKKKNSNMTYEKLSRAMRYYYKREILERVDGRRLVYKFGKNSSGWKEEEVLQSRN
Method in brief: as §1

CRX = CRX (Homo sapiens, UniProt O43186 1-299); details: protein: recombinant; tags: N-terminal GST; dsDNA, one strand shown
Chain of CRX (O43186 whole entry): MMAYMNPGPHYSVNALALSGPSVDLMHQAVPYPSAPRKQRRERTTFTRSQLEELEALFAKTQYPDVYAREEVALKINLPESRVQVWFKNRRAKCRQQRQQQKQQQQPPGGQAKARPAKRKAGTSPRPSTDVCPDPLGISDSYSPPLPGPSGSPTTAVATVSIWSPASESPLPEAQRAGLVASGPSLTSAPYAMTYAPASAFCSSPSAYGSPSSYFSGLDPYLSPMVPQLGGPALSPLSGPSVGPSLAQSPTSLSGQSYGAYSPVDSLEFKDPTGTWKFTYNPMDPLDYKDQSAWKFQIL
Method in brief: as §1

ETV1 = ETV1 (Homo sapiens, UniProt P50549 1-477); details: protein: recombinant; tags: N-terminal GST; dsDNA, one strand shown
Chain of ETV1 (P50549 whole entry): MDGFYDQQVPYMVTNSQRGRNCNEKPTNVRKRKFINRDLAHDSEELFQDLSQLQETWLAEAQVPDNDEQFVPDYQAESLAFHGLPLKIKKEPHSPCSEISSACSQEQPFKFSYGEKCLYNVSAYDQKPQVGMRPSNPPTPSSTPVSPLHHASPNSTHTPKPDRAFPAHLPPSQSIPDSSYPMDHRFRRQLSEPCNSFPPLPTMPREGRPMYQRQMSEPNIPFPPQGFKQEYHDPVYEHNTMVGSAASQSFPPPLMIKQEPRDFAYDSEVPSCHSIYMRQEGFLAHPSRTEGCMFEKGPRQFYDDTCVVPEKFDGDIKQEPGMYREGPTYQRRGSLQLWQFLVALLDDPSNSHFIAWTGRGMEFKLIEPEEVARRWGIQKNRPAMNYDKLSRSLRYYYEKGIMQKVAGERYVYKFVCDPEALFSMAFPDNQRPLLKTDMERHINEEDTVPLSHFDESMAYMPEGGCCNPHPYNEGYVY
Method in brief: as §1

ERF = molecular target: T6, ERF (Homo sapiens, UniProt P50548 1-548); details: protein: recombinant; tags: N-terminal GST; dsDNA, one strand shown
T6 sequence: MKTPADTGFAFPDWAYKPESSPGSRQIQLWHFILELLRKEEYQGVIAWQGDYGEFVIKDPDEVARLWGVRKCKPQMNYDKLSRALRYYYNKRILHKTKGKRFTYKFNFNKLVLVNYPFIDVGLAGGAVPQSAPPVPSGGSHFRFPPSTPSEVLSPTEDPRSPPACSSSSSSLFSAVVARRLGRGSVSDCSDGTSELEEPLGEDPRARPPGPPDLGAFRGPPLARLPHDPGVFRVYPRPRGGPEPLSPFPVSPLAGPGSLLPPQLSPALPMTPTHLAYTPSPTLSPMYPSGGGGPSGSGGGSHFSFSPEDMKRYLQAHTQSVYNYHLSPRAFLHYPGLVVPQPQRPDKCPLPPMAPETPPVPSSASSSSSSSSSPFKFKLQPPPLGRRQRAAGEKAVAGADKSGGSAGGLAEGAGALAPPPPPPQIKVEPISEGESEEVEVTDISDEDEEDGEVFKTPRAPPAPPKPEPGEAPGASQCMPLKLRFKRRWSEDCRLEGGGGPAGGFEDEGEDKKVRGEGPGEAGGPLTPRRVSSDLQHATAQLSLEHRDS
Method in brief: as §1

ETV3L = molecular target: T7, ETV3L (Homo sapiens, UniProt Q6ZN32 1-361); details: protein: recombinant; tags: N-terminal GST; dsDNA, one strand shown
T7 sequence: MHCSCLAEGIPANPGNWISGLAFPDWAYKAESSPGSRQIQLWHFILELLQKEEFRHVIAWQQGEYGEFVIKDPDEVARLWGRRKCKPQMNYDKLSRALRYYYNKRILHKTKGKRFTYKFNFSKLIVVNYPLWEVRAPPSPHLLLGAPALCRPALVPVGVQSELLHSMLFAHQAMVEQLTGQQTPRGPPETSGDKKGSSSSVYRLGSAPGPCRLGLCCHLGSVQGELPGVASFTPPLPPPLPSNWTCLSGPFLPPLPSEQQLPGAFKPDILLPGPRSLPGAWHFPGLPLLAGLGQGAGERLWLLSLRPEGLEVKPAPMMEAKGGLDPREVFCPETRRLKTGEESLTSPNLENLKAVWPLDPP
Method in brief: as §1

ETS2 = molecular target: T8, ETS2 (Homo sapiens, UniProt P15036 1-469); details: protein: recombinant; tags: N-terminal GST; dsDNA, one strand shown
T8 sequence: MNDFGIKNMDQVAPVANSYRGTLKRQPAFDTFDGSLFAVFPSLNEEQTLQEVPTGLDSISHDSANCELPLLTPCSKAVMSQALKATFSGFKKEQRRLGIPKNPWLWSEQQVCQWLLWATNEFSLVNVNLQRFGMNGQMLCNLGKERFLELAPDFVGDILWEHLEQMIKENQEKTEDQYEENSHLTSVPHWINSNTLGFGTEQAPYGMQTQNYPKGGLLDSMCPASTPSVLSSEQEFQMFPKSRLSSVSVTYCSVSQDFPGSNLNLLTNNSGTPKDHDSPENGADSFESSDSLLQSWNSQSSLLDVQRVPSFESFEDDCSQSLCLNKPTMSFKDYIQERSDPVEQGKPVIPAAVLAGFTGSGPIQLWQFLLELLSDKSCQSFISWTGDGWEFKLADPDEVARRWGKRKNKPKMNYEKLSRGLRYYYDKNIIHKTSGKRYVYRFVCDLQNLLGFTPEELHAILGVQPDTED
Method in brief: as §1

SPDEF = molecular target: T9, SPDEF (Homo sapiens, UniProt O95238 1-335); details: protein: recombinant; tags: N-terminal GST; dsDNA, one strand shown
T9 sequence: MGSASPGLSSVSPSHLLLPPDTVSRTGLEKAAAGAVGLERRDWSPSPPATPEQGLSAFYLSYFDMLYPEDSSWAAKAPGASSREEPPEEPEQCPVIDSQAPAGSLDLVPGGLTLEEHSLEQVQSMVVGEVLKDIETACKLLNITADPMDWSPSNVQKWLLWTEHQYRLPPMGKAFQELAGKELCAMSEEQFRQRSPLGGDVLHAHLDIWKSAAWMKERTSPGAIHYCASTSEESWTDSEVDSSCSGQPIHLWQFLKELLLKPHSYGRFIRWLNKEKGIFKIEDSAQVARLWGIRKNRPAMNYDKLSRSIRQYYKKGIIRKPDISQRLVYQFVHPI
Method in brief: as §1

ETV7 = molecular target: T10, ETV7 (Homo sapiens, UniProt Q9Y603 1-341); details: protein: recombinant; tags: N-terminal GST; dsDNA, one strand shown
T10 sequence: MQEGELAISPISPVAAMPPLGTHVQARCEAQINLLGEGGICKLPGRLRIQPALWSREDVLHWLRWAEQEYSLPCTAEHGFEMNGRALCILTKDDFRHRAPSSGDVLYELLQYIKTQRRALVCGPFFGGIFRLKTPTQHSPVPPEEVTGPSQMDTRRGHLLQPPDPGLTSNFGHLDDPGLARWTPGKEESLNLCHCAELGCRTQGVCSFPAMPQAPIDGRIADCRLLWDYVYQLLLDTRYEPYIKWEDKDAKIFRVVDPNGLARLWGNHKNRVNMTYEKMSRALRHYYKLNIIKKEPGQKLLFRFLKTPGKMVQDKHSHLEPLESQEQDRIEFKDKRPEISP
Method in brief: as §1

ELF5 = molecular target: T11, ELF5 (Homo sapiens, UniProt Q9UKW6-2 1-255); details: protein: recombinant; tags: N-terminal GST; dsDNA, one strand shown
T11 sequence: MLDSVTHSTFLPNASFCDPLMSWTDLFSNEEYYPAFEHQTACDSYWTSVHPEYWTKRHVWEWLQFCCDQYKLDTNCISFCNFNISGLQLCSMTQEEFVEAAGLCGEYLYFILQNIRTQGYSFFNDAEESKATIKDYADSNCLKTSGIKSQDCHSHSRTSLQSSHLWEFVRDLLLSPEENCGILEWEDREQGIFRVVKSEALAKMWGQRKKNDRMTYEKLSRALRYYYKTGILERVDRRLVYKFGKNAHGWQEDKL
Method in brief: as §1

ETV3 = molecular target: T12, ETV3 (Homo sapiens, UniProt P41162-2 1-143); details: protein: recombinant; tags: N-terminal GST; dsDNA, one strand shown
T12 sequence: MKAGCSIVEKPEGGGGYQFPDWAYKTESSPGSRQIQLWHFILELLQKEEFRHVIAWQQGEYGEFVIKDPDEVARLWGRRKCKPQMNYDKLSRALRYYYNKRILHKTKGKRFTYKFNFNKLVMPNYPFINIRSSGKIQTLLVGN
Method in brief: as §1

ETV6 = ETV6 (Homo sapiens, UniProt P41212 1-452); details: protein: recombinant; tags: N-terminal GST; dsDNA, one strand shown
Chain of ETV6 (P41212 whole entry): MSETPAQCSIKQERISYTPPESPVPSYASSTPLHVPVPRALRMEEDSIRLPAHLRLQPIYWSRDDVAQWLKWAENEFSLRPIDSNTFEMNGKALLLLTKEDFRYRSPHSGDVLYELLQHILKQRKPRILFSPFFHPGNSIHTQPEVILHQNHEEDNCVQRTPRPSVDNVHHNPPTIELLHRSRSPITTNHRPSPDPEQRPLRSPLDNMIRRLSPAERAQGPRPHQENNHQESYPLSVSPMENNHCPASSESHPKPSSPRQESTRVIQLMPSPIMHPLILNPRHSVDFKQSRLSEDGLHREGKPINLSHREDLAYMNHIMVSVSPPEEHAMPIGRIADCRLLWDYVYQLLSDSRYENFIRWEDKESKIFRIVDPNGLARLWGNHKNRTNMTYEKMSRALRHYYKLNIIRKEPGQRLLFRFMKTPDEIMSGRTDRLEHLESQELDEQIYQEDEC
Method in brief: as §1

TTTTAT
binding signal (FEV): 1.32 fold enrichment (6-mer frequency, TF over GST control)
binding signal (ETV5): 1.26 fold enrichment (6-mer frequency, TF over GST control)
binding signal (HSF1): 1.46 fold enrichment (6-mer frequency, TF over GST control)
binding signal (SPIC): 1.39 fold enrichment (6-mer frequency, TF over GST control)
binding signal (ELF4): 1.4 fold enrichment (6-mer frequency, TF over GST control)
binding signal (ELK4): 1.26 fold enrichment (6-mer frequency, TF over GST control)
binding signal (ETV2): 1.36 fold enrichment (6-mer frequency, TF over GST control)
binding signal (ELF3): 1.32 fold enrichment (6-mer frequency, TF over GST control)
binding signal (CRX): 1.77 fold enrichment (6-mer frequency, TF over GST control)
binding signal (ETV1): 1.3 fold enrichment (6-mer frequency, TF over GST control)
binding signal (ERF): 1.17 fold enrichment (6-mer frequency, TF over GST control)
binding signal (ETV3L): 1.39 fold enrichment (6-mer frequency, TF over GST control)
binding signal (ETS2): 1.23 fold enrichment (6-mer frequency, TF over GST control)
binding signal (SPDEF): 1.22 fold enrichment (6-mer frequency, TF over GST control)
binding signal (ETV7): 1.34 fold enrichment (6-mer frequency, TF over GST control)
binding signal (ELF5): 1.3 fold enrichment (6-mer frequency, TF over GST control)
binding signal (ETV3): 1.45 fold enrichment (6-mer frequency, TF over GST control)
binding signal (ETV6): 1.36 fold enrichment (6-mer frequency, TF over GST control)

From article PMC7862700, “An all-to-all approach to the identification of sequence-specific readers for epigenetic DNA modifications on cytosine”
